The results in this text go back to PubChem BioAssay AID2717 (Broad Institute, 2010).

“And” between values parts separate entries of the source, which are not always exact repeats. Equal values may be shown once. Out of some 300,000 compounds screened, about 3,200 (1.1%) were called active. What follows is part of a selection rich in actives, with near analogues and random picks from the rest. A number with no mark means an inactive call. Cut-off read from the data, not from the text of the source: active = inhibition above about 75%; inconclusive = no clear call, values can overlap the other calls; inactive = below that; tested in HMLE shEcad cells.

The nature of this assay: cancer stem cell viability inhibitors, primary screen, luminescence (AID 2717). The settings on record: cancer stem cell-like cells viability, at 7.5 µM, stronger effect = higher value.
`C/C=C/c1ccc(OCC(=O)NNC(=O)CN(C)S(=O)(=O)c2ccc(C)cc2)c(OC)c1`: the inhibition (in general, the relative decrease from the control value, in per cent) was -2.93%. As for `CC(C)(C)OC(=O)C[C@@H]1C/C=C\C[C@@H](CC(=O)N[C@H](CO)Cc2ccccc2)C(=O)NC[C@@H](c2ccccc2)OC1=O`, the inhibition was 0.463%.

With `O=C(COC(=O)/C=C/c1ccc(Br)o1)Nc1cccc(S(=O)(=O)N2CCOCC2)c1`, the inhibition was -14.4%.

With `Cc1ccc(Br)c(NS(=O)(=O)c2cccc(C(=O)N3CCNC(=O)C3)c2)c1`, the inhibition was -15.2%. To `COc1ccc(Nc2cc(Cl)ccc2C(=O)O)cn1` belongs 5.84%; to `COc1ccc(-c2sc3ccccc3c2-c2ccc(OCCN3CCOCC3)cc2)cc1`, 136% (active); to `CCN(CC)CCCNC(=O)c1cc2c(=O)[nH]c3ccc(C)cc3c2s1`, -3.35%.

Consider `COc1ccc2[nH]cc(/C=C(/C#N)S(=O)(=O)c3ccccc3)c2c1`, for which the inhibition was 12.3%. The figure for `CC1(C)C2CC[C@]3(C)C(CC=C4[C@@H]5C[C@@](C)(CO)CC[C@]5(C(=O)O)CC[C@]43C)[C@@]2(C)CC[C@@H]1O` (some centres not stated) is -8.25%; for `C[C@]12C=CC(=O)C=C1CC[C@@H]1[C@@H]2C(=O)C[C@@]2(C)[C@H]1CC[C@]2(O)C(=O)CO` it is -3.96% and -10.9%; for `CC1(C)CC[C@@]2(C(=O)O)C(C1)C1=CCC3[C@@]4(C)CC[C@H](O)C(C)(C)C4CC[C@@]3(C)[C@]1(C)C[C@H]2O` (some centres not stated) it is 87.8% (active).

For `Cc1ccc(OCCC(=O)Nc2ccc(S(=O)(=O)Nc3nccs3)cc2)cc1`, the inhibition was -5.72%. The figure for `O=C(CN1CCN(c2ccc(F)cc2)CC1)Nc1ccccc1` is -1.5%; for `CC1(C)Cc2ccccc2/C(=C/C(=O)c2ccccc2)N1` it is 78.5% (active). To `CCNC(=S)N1CCN(S(=O)(=O)c2ccc(Cl)s2)CC1` belongs -8.45%; to `O=C(CCc1ccc(S(=O)(=O)N2CCOCC2)cc1)OCC(=O)c1ccc(Br)cc1`, 7.19%; to `COc1cccc(-c2ccc3c(c2)S(=O)(=O)c2cccc(C(=O)O)c2C3=O)c1OC`, 7.27%. For the compound `COCCCNC(=O)CSc1nc2ccc(N3CCOCC3)cc2c(=O)n1CCc1ccccc1`, the inhibition was 20.5%. The figure for `CC(C)(C)C(=O)NC(NC(=S)Nc1ccc(S(N)(=O)=O)cc1)C(Cl)(Cl)Cl` (configuration not stated) is -4.65%. The figure for `CCN(CC)C(=O)c1nc[nH]c1C(=O)N(C)Cc1ccccc1` is -14.8%; for `CC(C)Cn1c(N)c(C(=O)NCc2cccs2)c2nc3ccccc3nc21` it is 116% (active); for `COCCCNC(=O)CC1C[C@H](C(=O)N2CCCCC2)[C@@]2(CCc3ccccc3)c3[nH]c4ccccc4c3CCN2C1=O` (some centres not stated) it is -19.5%. Regarding `O=C(Nc1cc(N2CCOCC2)ncn1)NC1(C(F)(F)F)Oc2ccc(Cl)cc2O1` (configuration not stated), the inhibition was 88.5% (active). To `CC(=O)c1ccc(OCCN2CCOCC2)cc1` belongs -15.6%; to `COCC(C)n1c(SCC(=O)NC2CCCCC2C)nc2ccccc2c1=O` (configuration not stated), 4.54%; to `CSc1ncccc1C(=O)Nc1cccc(S(=O)(=O)N2CCOCC2)c1`, -12.8%. The figure for `O=C(COC(=O)CN1C(=O)C2CCCCC2C1=O)Nc1ccc(F)c(F)c1F` (configuration not stated) is -26.6%. To `O=C(COC(=O)c1ccc(F)cc1)NCC1COc2ccccc2O1` (configuration not stated) belongs -14.2%; to `Cc1cc(-c2n[nH]c(=S)n2/N=C/C(Br)=C/c2ccccc2)n[nH]1`, 82.9% (active); to `Cc1ccc(N2C(=O)C3C4C=CC(CC4)C3C2=O)cc1Cl` (configuration not stated), 51.3%.

For `CCOC(=O)/C(C#N)=C/c1cn(CCC(=O)O)nc1-c1ccc(Br)cc1`, the inhibition was -7.96%.

As to `Cc1noc(C)c1S(=O)(=O)N(C)C[C@H]1Oc2ccc(NC(=O)C3CCCCC3)cc2C(=O)N([C@H](C)CO)C[C@@H]1C`, the inhibition is -25.9%. As for `CC1CCCCC1NCC(=O)Nc1ccccc1C(=O)Nc1ccccc1` (configuration not stated), the inhibition is -14.1%. The figure for `CC[C@@H]1Cc2cc(O)ccc2C2=C1c1ccc(O)cc1C[C@H]2CC` is 102% (active); for `COc1ccccc1OCc1nc2ccccc2s1` it is 5.53%; for `CC(=O)c1c(C)[nH]c(C(=O)COC(=O)c2cccs2)c1C` it is -12.4%. The figure for `Cc1cccc(NC(=O)c2sc(-c3ccccc3)nc2-c2ccc([N+](=O)[O-])cc2)c1` is 12.3%. To `CCCC(CNC(=O)COC(=O)C1=NNC(=O)CC1)c1ccc(Cl)cc1Cl` (configuration not stated) belongs -14.7%.

In the case of `Cc1cccc(C)c1Nc1nnc(SCC(=O)NCCCN2CCCC2=O)s1`, the inhibition was -7.62%. The figure for `CC(C)C(NC(=O)c1c(F)cccc1F)C(=O)NNC(=O)c1ccccc1` (configuration not stated) is -4.36%; for `Cc1ccc(CCC(=O)Nc2ncc(Cc3cc(Cl)ccc3Cl)s2)o1` it is 86.2% (active); for `O=C(Cn1cnc2c(OCc3ccccc3)ncnc21)NCCCn1ccnc1` it is -10.9%. To `Cc1ccc2c(CN3CCN(S(=O)(=O)c4ccccc4C(F)(F)F)CC3)cc(=O)oc2c1` belongs 0.831%. The figure for `COc1ccc(-c2csc3nc(-c4ccccc4F)oc(=O)c23)cc1OC` is 98.7% (active); for `COc1ccc(-n2nnnc2-c2nc3ccccc3s2)cc1` it is 10.3%. On to `O=C(NNS(=O)(=O)c1c(F)cc(F)c(Cl)c1F)C12CC3CC(CC(C3)C1)C2`, for which the inhibition was -12.7%. The figure for `COc1ccc(C(=O)OCC(=O)c2cc(C)n(CC3CCCO3)c2C)cc1[N+](=O)[O-]` (configuration not stated) is 37.8%; for `Cc1ccc(OCc2nc3ccccc3n2C)cc1` it is -4.74%; for `Cc1ccc(CNC(=O)CC(NC(=O)c2ccccc2)c2ccccc2)cc1` (configuration not stated) it is -10.4%. Take `CCN(CC)S(=O)(=O)c1ccc(N2CCCC2)c(NC(=O)c2ccc([N+](=O)[O-])o2)c1`: the inhibition is 27.4%. In the case of `CCOC(=O)c1cnc(-n2nc(C)cc2C)nc1Nc1cccc(C(C)=O)c1`, the inhibition was -9.8%.

For the compound `CCOc1ccc(NC(=O)CN(C)C(=O)Cc2sc(C)nc2-c2ccc(F)cc2)cc1OCC`, the inhibition was -4.92%.

On to `Cc1ccc(C)c(NC(=S)NNC(=S)Nc2ccc(C(C)C)cc2)c1`, for which the inhibition is 102% (active).

As for `CC1CCCCC1NC(=O)Cn1c(=O)cnc2ccccc21` (configuration not stated), the inhibition is 0.34%. To `CCOC(=O)[C@H]1[C@H]2COc3ccc(OC)cc3[C@@H]2N2C(=O)c3ccc(F)cc3NC(=O)[C@@]12C` belongs 9.18%. To `CCCN(CC1CC1)C(=O)COC(=O)c1ccc(C)cc1O` belongs -16%; to `O=C1/C(=C\c2cccnc2)CN(Cc2ccccc2)C/C1=C\c1cccnc1`, 90.1% (active); to `COc1cccc(C2=CC(=O)C[C@H](c3ccc(OC)c(OC)c3)C2)c1`, -9.08%. The figure for `COc1ccc(C#Cc2c(-c3ccc(OC)cc3)oc3ccc(-c4ccc5c(c4)OCO5)cc23)cc1` is -6.59%.

Turning to `CCc1ccc(-c2nn(-c3ccccc3C)cc2C(=O)N2CCN(C3CCS(=O)(=O)C3)CC2)cc1` (configuration not stated), the inhibition is -16.1%. `CCOc1ccc2nc(NC(=O)c3cc([N+](=O)[O-])ccc3N3CCOCC3)sc2c1`: the inhibition is 36.3%.

As for `Cc1c(Cl)cnc(NC(=O)COC(=O)C2CCCC2)c1Cl`, the inhibition is -15.8%. To `Cc1nn(-c2ccccc2)c(C)c1NC(=O)COc1ccc(Cl)cc1Cl` belongs 22.1%; to `O=C(Nc1cc(S(=O)(=O)N2CCCCC2)ccc1Cl)C1COc2ccccc2O1` (configuration not stated), -13.5%; to `C=CCC[C@H](Cc1ccc(F)cc1)C(=O)OC[C@H](C)NC(=O)[C@H](CC=C)CC(=O)N(CCO)Cc1ccccc1`, -9.39%. The figure for `O=C(CN1C(=O)NC2(CCCCCC2)C1=O)Nc1ccc([N+](=O)[O-])cc1` is -18.6%. The figure for `CCOc1ccccc1Nc1ccc2nonc2c1[N+](=O)[O-]` is -3.74%; for `Cc1ccc(NC(=O)c2ccc(Cl)nc2)cc1S(=O)(=O)N1CCOCC1` it is 33.6%; for `Oc1ccc(Br)cc1/C=N/Nc1ccccn1` it is 101% (active).

`C=CCC[C@H](Cc1ccc(F)cc1)C(=O)OC[C@@H](Cc1c[nH]c2ccccc12)NC(=O)[C@H](CC=C)CC(=O)N[C@H](CO)Cc1ccccc1`: the inhibition was 24.2%.

Turning to `Cc1ccc(NC(=S)NC(NC(=O)Cc2cccc3ccccc23)C(Cl)(Cl)Cl)cc1` (configuration not stated), the inhibition is 192% (active). As to `Oc1ccccc1CN1CCN(C(c2ccccc2)c2ccccc2)CC1`, the inhibition was 28.7%.

Regarding `CCCCCCCCCCOC(=O)Cn1c(COc2ccc(C)cc2)[n+](C)c2ccccc21`, the inhibition is 124% (active).

Regarding `Cc1cc(C)n(-c2c(F)c(F)c(COC(=O)c3ccccc3)c(F)c2F)n1`, the inhibition was 3.98%. To `O=C1C=C(c2cc(C(F)(F)F)cc(C(F)(F)F)c2)C[C@@H](c2ccc3c(c2)OCO3)C1` belongs 34.8%; to `Cc1ccc(Oc2nc(-c3ccccn3)nc3ccccc23)cc1`, 4.28%. Turning to `CC(=O)Nc1ccc(Nc2c3ccccc3nc3ccccc23)cc1`, the inhibition is 85.3% (active).

Take `CN1CCN(CCCNC(=O)c2ccc(/C=C3\Oc4ccccc4N(Cc4ccc(Cl)cc4)C3=O)cc2)CC1`: the inhibition was 103% (active). To `CN(CC(=O)Nc1ccc(C(N)=O)cc1)S(=O)(=O)c1ccc2c(c1)OCCO2` belongs -1.86%. With `C[C@H](CO)N1C[C@H](C)[C@@H](CN(C)C(=O)Nc2ccc3c(c2)OCO3)Oc2c(cccc2N(C)C)C1=O`, the inhibition is -12.1%. The figure for `COc1cccc(OCC(=O)Nc2ccccc2C(N)=O)c1` is -7.15%.

As to `O=C(NNC(=O)c1cccc(S(=O)(=O)Nc2ccc(Cl)cc2)c1)c1ccc(=O)[nH]c1`, the inhibition was -9.6%. With `CCN(CC)c1ccc(/C=N/NC(=O)CNC(=O)c2cccnc2)cc1`, the inhibition was -7.16%. On to `OC(COc1cccc2ccccc12)CN1CCN(c2ccccn2)CC1` (configuration not stated), for which the inhibition was -5.87%.

Turning to `COc1ccc(NS(=O)(=O)c2ccc(NC(=S)NC(=O)/C=C/c3ccc(C)cc3)cc2)nn1`, the inhibition was 9.35%. The figure for `COc1ccc(/C=C/C(=O)OCC(=O)NC2CCCCCC2)cc1OC` is -6.85%. Consider `O=C(CN1C(=O)NC2(CCCC2)C1=O)Nc1cc(C(F)(F)F)ccc1N1CCOCC1`, for which the inhibition was -16.7%.
